# In the library only some 4.6% were active in any assay of this set; here they are far more common.
# PfHsp90 yeast 2: growth inhibition of yeast expressing Plasmodium Hsp90. S. cerevisiae expressing PfHsp90, BacTiter-Glo ATP, 48 h; yeast lacking PDR1 and PDR3 efflux regulators. inhibition, % at 9.4 µM. 310,000 tested, 0.32% active. AID 504621;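 active = every replicate shows inhibition above about 80%, whatever the replicate mean, limit read from the data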;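 note: 0% = DMSO neutral controls and 100% = 20 µM radicicol positive controls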
# tim10-1 inh: growth inhibitors of tim10-1 mutant yeast. AID 463190. inhibition, % at 20 µM. S. cerevisiae tim10-1 ts strain growth, BacTiter-Glo, 24 h. 330,000 tested, 2.2% active;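 active = inhibition of at least 40%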;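 note: mutant grown at 25 °C; 0% = DMSO wells with yeast and 100% = wells holding no yeast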
# NLRP3 yeast inh: NALP3 inhibition in yeast; 330,000 tested, 0.39% active; AID 2825; inhibition, % at 10 µM; Yeast reconstituted NLRP3/ASC/caspase-1, beta-gal luminescence, 24 h;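 active = inhibition of 50% or more; inactive = inhibition below 50%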;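 note: plate controls were induced DMSO wells for no effect and uninduced yeast grown without galactose for full effect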
# tim23-1 inh: growth inhibitors of tim23-1 mutant yeast | S. cerevisiae tim23-1 growth, BacTiter-Glo luminescence, 24 h | inhibition, % at 20 µM | 330,000 tested, 1.3% active | AID 463212;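 active = growth inhibition of the mutant yeast at or above 50%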;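 note: temperature-sensitive mutant grown at 25 °C; plate controls were DMSO-treated mutant yeast for no effect and medium wells lacking yeast for full effect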
# SKKanGAS inh: SKKanGAS growth inhibition; S. pyogenes SKKanGAS, kanamycin growth, BacTiter-Glo, 6 h; inhibition, % at 7.5 µM; 300,000 tested, 1.3% active; AID 1662;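 active = mean replicate score, as percent of positive control median, at least 50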;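 note: strain carries kanamycin resistance gene driven by streptokinase promoter and grows in 40 µg/ml kanamycin; loss of luminescence reflects streptokinase promoter inhibition or plain growth inhibition; 0% = median of DMSO wells and 100% = positive control at its reference dose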
# TIM10 inh: growth inhibitors of TIM10 yeast strain; S. cerevisiae TIM10 strain growth, BacTiter-Glo luminescence, 24 h; 330,000 tested, 1.4% active; inhibition, % at 10 µM;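 active = inhibition of 40% or more at the single tested concentration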;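 note: wild-type TIM10 isogenic control strain grown at permissive 25 °C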
# tim10-1 conf: tim10-1 yeast growth inhibition, confirmed; inhibition, % at 20 µM; 7,400 tested, 56% active; S. cerevisiae tim10-1 ts strain growth, BacTiter-Glo, 24 h; AID 463213; shares compounds with tim10-1 inh;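 active = inhibition of yeast growth at or above a set limit in either of two repeat tests at 20 µM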;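 note: tim10-1 mutant grown at permissive 25 °C to find synthetic lethal compounds; 0% = DMSO yeast wells and 100% = medium wells without yeast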
# tim10 confirm: TIM10 yeast growth inhibition, confirmed; S. cerevisiae tim10 strain growth, BacTiter-Glo luminescence, 24 h; 4,600 tested, 63% active; inhibition, % at 10 µM; shares compounds with TIM10 inh;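 active = inhibition of yeast growth at or above a set limit in either of two replicates at 10 µM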;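 note: this counterscreen used the strain with wild-type TIM10; 0% = yeast with DMSO and 100% = medium wells lacking yeast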
# tim23-1 confirm: tim23-1 yeast growth inhibition, confirmed; shares compounds with tim23-1 inh; 4,400 tested, 83% active; S. cerevisiae tim23-1 growth, BacTiter-Glo luminescence, 24 h; inhibition, % at 20 µM;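 active = inhibition above about 39% in either of two replicate wells at 20 µM, limit read from the data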;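 note: temperature-sensitive tim23-1 mutant grown at 25 °C; 0% = DMSO wells with yeast and 100% = medium wells without yeast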
# * hit, by the source's call; ? = inconclusive; nt = no result shown.
SMILES,PfHsp90 yeast 2,tim10-1 inh,NLRP3 yeast inh,tim23-1 inh,SKKanGAS inh,TIM10 inh,tim10-1 conf,tim10 confirm,tim23-1 confirm
O=C(CSc1nnc(CNC(=O)c2c(F)cccc2F)o1)Nc1ccc2c(c1)OCCO2,-12,-17,10,-17,21,0,nt,nt,nt
Cc1cc(C)n2nc(SCC(=O)c3c(N)n(CC(C)C)c(=O)n(C)c3=O)nc2n1,nt,8,-6,-2,-2,-6,nt,nt,nt
O=[N+]([O-])c1c(C(Cl)Cl)nn(-c2ccccc2)c1N1CCCC1,-4,61*,7,61*,6,20,61*,nt,58*
COc1ccc(-c2c(C)nn3c(N4CCN(Cc5ccccc5)CC4)cc(C)nc23)cc1OC,13,34,20,41,2,15,nt,nt,nt
COc1ccccc1NC(=O)CCNS(=O)(=O)c1ccc2c(c1)CC(C)N2C(=O)C1CC1 (stereo not given),6,17,3,9,2,-3,nt,nt,nt
O=[N+]([O-])c1ccc(/C=N/Nc2nc(N3CCOCC3)nc(N3CCOCC3)n2)cc1,nt,7,2,-1,-1,-5,nt,nt,nt
CC[n+]1c(/C=C2\C=C(C)CC(C)(C)C2)sc2ccccc21,16,45*,16,51*,-1,37,39*,nt,55*
CCS(=O)(=O)c1ccc2oc(SCC(=O)N3CCCCC3)nc2c1,0,12,-16,19,-4,-4,nt,nt,nt
O=C(N/N=C/c1cc(Cl)ccc1O)c1ccccc1Br,-4,42*,24,65*,?,54*,12,32*,59*
CNC(=O)/C(C#N)=C/c1cccc(Oc2ccccc2)c1,25,87*,25,91*,-6,78*,90*,78*,80*
Fc1ccc(NC(=S)NCCc2ccccc2)c(F)c1F,3,40*,37,51*,13,41*,19,35*,49*
CCN(Cc1ccccc1)C(c1ccncc1)c1nnnn1C(C)(C)C (stereo not given),-22,41*,3,53*,-8,30,39*,nt,37
COc1ccc(CC(=O)NCc2nc(-c3ccccc3)no2)cc1,nt,12,14,17,-5,-4,nt,nt,nt
O=C(O)c1ccc(N2CCc3ccccc32)c([N+](=O)[O-])c1,0,3,6,2,4,17,nt,nt,nt
OCCCNc1nc(-c2ccc(Cl)cc2)nc2ccccc12,28,43*,17,60*,-3,34,27,nt,31
COc1cc(C(=O)/C=C/c2cccnc2)ccc1O,-6,26,23,15,7,7,nt,nt,nt
CCN(C(=O)Cn1c(=O)oc2ccccc21)c1ccc(C)c(C)c1,-11,30,-21,22,5,6,nt,nt,nt
COc1ccc(C2=NOC(Cn3nc(-c4ccccc4)cc3C(=O)NCc3cccs3)C2)cc1 (stereo not given),6,10,22,16,nt,-22,nt,nt,nt
O=C(Nc1nc2c(Br)cccc2s1)C1CC1,24,46*,-1,80*,-1,20,36*,nt,76*
Cc1cccc2c1NC(=O)C21N2CCCC2C(C(=O)c2ccc3ccccc3c2)C12C(=O)Nc1ccccc12 (stereo not given),nt,46*,9,51*,12,43*,71*,66*,57*
Cc1[nH]c2ccc(C(=O)N3CCN(c4ccccc4Cl)CC3)cc2c1C,8,57*,8,51*,25,40*,25,12,48*
C/C(=N\Nc1nc(C)cc(-c2ccccc2)n1)c1ccc(C)o1,-28,49*,11,52*,2,45*,32*,8,49*
CCCN(CC1CC1)C(=S)NC(=O)c1cc(Br)ccc1Cl,-22,60*,20,57*,nt,52*,37*,51*,52*
CCCn1nc(NC(=O)c2cccs2)c2cc3ccccc3nc21,nt,49*,27,52*,2,24,37*,nt,51*
CCCc1cc(C(=O)Nc2cc(OC)ccc2OC)cs1,-12,25,6,18,-6,11,nt,nt,nt
SMILES,PfHsp90 yeast 2,tim10-1 inh,NLRP3 yeast inh,tim23-1 inh,SKKanGAS inh,TIM10 inh,tim10-1 conf,tim10 confirm,tim23-1 confirm
O=C(N/N=C/c1ccc(Br)cc1)c1ccccc1-n1cccc1,1,42*,9,54*,5,37,37*,nt,51*
COc1cc(N=c2ssnc2Cl)cc(OC)c1,-50,55*,16,76*,14,33,58*,nt,79*
Fc1ccc(CN2CCN(c3ncnc4scc(-c5ccc(F)cc5)c34)CC2)cc1,-9,50*,11,54*,1,26,46*,nt,53*
CCN(CC)P(=O)(Nc1ccc(C)cc1Br)c1ccc(N(C)C)cc1NC(=O)c1ccco1 (stereo not given),21,22,-5,32,37,20,nt,nt,nt
CCOc1ccc(C(C(=O)NC2CCCCC2)N(C(=O)c2csnn2)C2CC2)cc1 (stereo not given),0,-4,9,19,14,-3,nt,nt,nt
S=C(NCc1ccccc1)N/N=C/c1cccs1,1,32,31,39,-2,34,nt,nt,nt
CC(C)(C)c1ccc(/C=C2\Oc3cc(O)ccc3C2=O)cc1,4,16,7,21,-3,19,nt,nt,nt
COc1ccc(OC)c(C(c2nnnn2C2CCCC2)N2CCc3ccccc3C2)c1 (stereo not given),-2,42*,-8,52*,-14,36,38*,nt,42*
CCC(CC)CN1C(Nc2ccccc2)=NC[C@@H]1C,-3,0,0,4,-3,5,nt,nt,nt
COc1ccc(O)c(-c2cc(-c3cccs3)[nH]n2)c1,-10,43*,32,64*,-4,37,16,nt,69*
CN(C)Cc1ccccc1C(O)(c1ccccc1)c1ccccc1,-21,16,-1,22,5,8,nt,nt,nt
O=C(OC1CCCCC1)c1ccc(NC(=O)c2ccco2)cc1,17,44*,11,54*,0,23,30,nt,70*
COc1cc(/C=N/NC(=O)c2ccc([N+](=O)[O-])cc2Cl)cc(Br)c1O,13,-3,12,2,9,-3,nt,nt,nt
